Dicer processing – human Dicer pre-microRNA cleavage inhibition; 47,000 compounds, 6% hits; Q9UPY3; cat-ELCCA pre-miR-21 Dicer processing, chemiluminescence; active compounds read high; z-score at 25 µM; AID 1347074; in the data active = z-score above about 3, passing the limit was not always enough;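 note: plate controls were vehicle for no effect and no enzyme for full effect; higher signal means more uncleaved substrate so more Dicer inhibition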
The depositor's hits bear a star. Only a selection was taken, and hits are over-represented in it overall.

SMILES	Dicer processing
CC1=NN(c2ccc(C(=O)O)cc2)C(=O)C1	-2.2
CC(C)(C)c1cc2n(n1)C1=NCCN1C=N2	0.37
CC1CN(c2ccc(NS(=O)(=O)c3ccccc3)cc2C(=O)O)CC(C)O1 (centres undefined)	-1.3
COC(=O)c1c(NC(=O)CCCC(=O)O)sc2c1CCC(C(C)(C)C)C2 (centres undefined)	-0.09
Fc1ccccc1CN1CCN(Cc2c[nH]c3ccccc23)CC1	3.7*
O=C1OC(Nc2ccc([N+](=O)[O-])cn2)c2ccccc21 (centres undefined)	-0.83
COc1ccc(C(=O)CSc2nc(O)cc(=O)[nH]2)cc1	-2.6
CN(C)CCNC(=O)C1CCCNC1=O (centres undefined)	0.83
O=C1c2ccccc2-c2c1c1ccccc1c(=O)n2CC1CC1	-0.55
Cc1nnc(NC(=O)CSc2ccccn2)s1	0.78
O=C1CC2(CCCC2)C(=O)N1c1ccc(S(=O)(=O)N2CCSCC2)cc1Cl	-1
CS(=O)(=O)N1CCN(c2cc(C(F)(F)F)nc3ccccc23)CC1	1.1
CC1=CC(C)(C)N(C(=O)Nc2ccc(C)cc2)c2ccc(C)cc21	-0.67
Cc1ccc(S(=O)(=O)n2nc(-c3ccc(Cl)cc3)nc2N)cc1	3.2*
CCCCC1(CN2CCN(Cc3ccccc3)CC2)C(=O)N(c2ccccc2)N(c2ccccc2)C1=O	1.2
COc1ccc(C(=O)Oc2ccc(Cl)c3cccnc23)cc1OC	4.5*
COc1cc(/C=N/NC(=O)c2sc(=S)n(C)c2N)ccc1O	3.8*
Cn1cc(Br)c(-c2cccc(N3C(=O)CC(C)(C)CC3=O)c2)n1	-0.35
CCOc1cc(C2c3c(oc4ccc(C)cc4c3=O)C(=O)N2Cc2ccc(OC)cc2)ccc1O (centres undefined)	3.1*
CN(C)CCCN1C(=O)C(=O)/C(=C(/O)c2ccccc2)C1c1ccco1 (centres undefined)	-2.2
C=CCOc1ccc(C2c3c(oc4cc(C)c(C)cc4c3=O)C(=O)N2c2ccccn2)cc1 (centres undefined)	0.53
COC(=O)c1sccc1N/N=C(\C#N)S(=O)(=O)c1cccs1	7.2
Cc1ccc(S(=O)(=O)N/N=C/c2ccc3ccccc3c2O)cc1	3.2*
CCOC(=O)C(CCSC)NC(=O)CN (centres undefined)	0.22
CCc1ccc(S(=O)(=O)Nc2cccc(S(N)(=O)=O)c2)cc1	-0.66
SMILES	Dicer processing
CCOC(=O)c1c(N(C(C)=O)C(C)=O)sc(=S)n1-c1ccccc1	-0.1
Cn1cc(C2=C(c3ccc(Cl)cc3Cl)C(=O)NC2=O)c2ccccc21	-1.7
Cc1ccc(S(=O)(=O)Nc2ccc3oc4ncccc4c(=O)c3c2)cc1	18
Cn1nnnc1SCC(=O)NC(C(=O)O)(c1ccccc1)c1ccccc1	0.28
c1cc(-c2nc3cc4sc(-c5ccn[nH]5)nc4cc3s2)[nH]n1	3.2*
C=CCn1c2ccccc2c2nnc(SCC(=O)Nc3nc(C)c(C(=O)OCC)s3)nc21	4.9*
Cc1ccc(C(=O)CSc2n[nH]c(-c3ccco3)n2)c(C)c1	-0.59
CCOC(=O)C1=C(C)Nc2nc3ccccc3n2C1c1cccc(Cl)c1 (centres undefined)	-0.4
O=C(Nc1sc2c(c1C(=O)Nc1ccccc1)CCCCC2)c1ccco1	2.8
CCc1cccc(CC)c1NC(=O)C(Cl)Cl	-0.22
Cc1cc(N=CN(C)C)c2ccccc2n1	-1.7
Fc1cccc(NC(=S)NC(c2ccccc2)c2ccccc2)c1	4.9*
N/C(=N/S(=O)(=O)c1ccc(Cl)c(Cl)c1)c1ccc(Cl)cc1	4.5*
CCCCCCCCC(=O)Nc1nc2c(s1)CCc1ccccc1-2	-0.72
C=CCN1C(=O)C2(/C(=C(/O)c3ccc(F)cc3)C(=O)C(=O)N2CCN(C)C)c2ccccc21 (centres undefined)	3.9*
c1ccc(-c2nc3c4c5c(sc4ncn3n2)CCCC5)cc1	1.2
Cc1cc(NC(=O)CC2(CC(=O)O)CCCC2)n(C)n1	3.4*
Cc1cc2nc(-c3ccc(N)cc3)oc2cc1C	0.76
O=C(Oc1cccc2cccnc12)c1cccs1	2.2
CCOC(=O)c1sc(-n2cccc2)nc1C	1.4
CCCS(=O)(=O)c1c(S(=O)(=O)CCC)c2ccccn2c1C(=O)OC	0.22
CSc1sc(-c2ccno2)c(-c2ccco2)c1C#N	0.72
